CIT2-GFP yeast: modulators of CIT2-GFP expression in yeast, primary screen, S. cerevisiae, GFP fusion, multiplex flow cytometry, MLPCN library. S. cerevisiae CIT2-GFP strain, 3 h; 100 means same as DMSO wells. GFP response vs DMSO, % at 10 µM. actives 0.065% (n = 320,000). AID 2029, 2009;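 active means GFP response relative to DMSO above a set limit, near the screen mean plus 3 SD, cut at about 150% in these data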;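 further: ratio of well median GFP fluorescence to mean of DMSO wells on the plate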
AGP1-GFP MLPCN: modulators of AGP1-GFP expression in yeast TOR pathway, primary screen, cell-based, multiplex flow cytometry, S. cerevisiae, MLPCN library; 3 h; GFP as percent of DMSO wells; GFP response vs DMSO, % at 10 µM; actives 0.02% (n = 320,000); AID 2066, 2009;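 active means GFP response relative to DMSO above a set limit, near screen average plus 3 SD, cut at about 150% in these data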;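 further: median GFP channel fluorescence of the gated AGP1 strain per well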
RPL19A TOR yeast: RPL19A-GFP expression modulators in yeast, primary screen, cell-based, S. cerevisiae, multiplex flow cytometry, MLPCN. actives 0.3% (n = 330,000). percent response vs DMSO, % at 10 µM. AID 2025, 2009. S. cerevisiae RPL19A-GFP strain, 3 h; stronger effect = lower value;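 active means percent response vs DMSO below 50%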;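 further: median channel GFP fluorescence of the barcoded RPL19A-GFP strain; ratio of sample median GFP to plate DMSO average so 100% = DMSO; lower means less RPL19A-GFP as with rapamycin TOR inhibition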
LAP4 TOR yeast: modulators of LAP4-GFP expression in yeast, primary screen, S. cerevisiae, multiplex flow cytometry, MLPCN library. actives 0.34% (n = 320,000). GFP response vs DMSO, % at 10 µM. AID 2023, 2009. 3 h; median GFP as percent of DMSO wells;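 active means GFP response vs DMSO above a set limit, about the screen mean plus 3 SD, cut at about 150% in these data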
MEP2-GFP yeast: modulators of MEP2-GFP levels in yeast, primary screen, S. cerevisiae, multiplex flow cytometry, MLPCN library; actives 0.51% (n = 330,000); S. cerevisiae MEP2-GFP strain, 3 h; 100% = DMSO control level; GFP response vs DMSO, % at 10 µM;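 active means GFP response versus DMSO above a set limit, roughly screen mean plus 3 SD, cut at about 180% in these data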;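 further: median GFP fluorescence of the barcode-gated MEP2-GFP cells per well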
LAP4 cherry2: LAP4-GFP expression modulators in yeast, confirmation, cell-based, second cherry pick, flow cytometry. shares compounds with LAP4 TOR yeast. S. cerevisiae LAP4-GFP strain, 3 h. GFP response vs DMSO, % at 10 µM. actives 20% (n = 590). AID 2621, 2010;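 active means GFP signal as percent of the solvent control above about 150%, meaning raised reporter expression, limit read from the data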;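 further: ratio of well median GFP fluorescence to plate DMSO mean so 100% = DMSO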
MEP2 cherry2: modulators of MEP2-GFP levels in yeast, confirmation, S. cerevisiae, flow cytometry GFP, second cherry picks; GFP response vs DMSO, % at 10 µM; shares compounds with LAP4 TOR yeast; actives 10% (n = 590); S. cerevisiae MEP2-GFP strain, 3 h; AID 2622, 2010;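 active means GFP signal above 150% of the solvent control wells, that is a rise of more than half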;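 further: median channel GFP fluorescence of all gated yeast cells per well; ratio of median GFP to plate DMSO average so 100% = DMSO level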
RPL19A GFP CP2: RPL19A-GFP modulators in TOR pathway yeast, confirmation, cell-based, S. cerevisiae, flow cytometry, second cherry pick. shares compounds with LAP4 TOR yeast. S. cerevisiae RPL19A-GFP strain, 3 h; stronger effect = lower value; 100% means same as DMSO wells. GFP response vs DMSO, % at 10 µM. actives 3% (n = 590). AID 2623, 2010;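 active means under 65% GFP response relative to DMSO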;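 further: median GFP channel fluorescence per well over the all cells gate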
CIT2-GFP pick2: modulators of CIT2-GFP expression in yeast, confirmation, flow cytometry, second cherry pick, single plex; shares compounds with LAP4 TOR yeast; S. cerevisiae CIT2-GFP strain, 3 h; DMSO control wells read 100%; GFP response vs DMSO, % at 10 µM; actives 8% (n = 590);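 active means GFP response vs DMSO above about 150%, limit read from the data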;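 further: median green fluorescence per well over all gated yeast cells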
AGP1-GFP pick2: AGP1-GFP expression modulators, hit retest, confirmation, cell-based, flow cytometry, S. cerevisiae, cherry pick set 2; shares compounds with LAP4 TOR yeast; S. cerevisiae AGP1-GFP strain, 3 h; percent response vs DMSO, % at 10 µM; 590 tested, under 10 active; AID 2643, 2010;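 active means over 150 percent of DMSO response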;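 further: median GFP channel fluorescence over all cells without mother daughter split; sample median GFP divided by mean DMSO control so 100% equals DMSO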
Yeast autofluor: compound autofluorescence in yeast s288c, dose response, artefact control for yeast TOR pathway GFP screen, s288c strain | shares compounds with LAP4 TOR yeast | S. cerevisiae s288c, 520 nm autofluorescence, flow cytometry, 3 h; stronger effect = higher value; zero means same as solvent-only cells | fluorescence change (kMESF span) at 33 µM | 610 tested, under 10 active | AID 2757, 2010;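 active means fluorescence span over the dose series, or activity score, above about 33, limit read from the data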
TORC1 bypass: wild-type yeast growth inhibition sparing TORC1 bypass cells, mechanism study for yeast TOR pathway GFP screen, BY4741 wild type, TORC1 bypass strain | shares compounds with LAP4 TOR yeast | S. cerevisiae BY4741 spot growth rating, 48-72 h; stronger effect = lower value | growth rating (0-3) at 30 µM | 120 tested, under 10 active | AID 504456, 2011;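 active means growth rating at most 1 for wild type yeast while the TORC1 bypass strain still grows fully, rated 3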
The depositor's hits bear a star; [ ] = remark or other dose. An excerpt weighted towards active compounds, which were near 0.93% of everything screened.

Screening COc1ccccc1CCC(=O)Nc1ccc(S(=O)(=O)Nc2nccs2)cc1 returned CIT2-GFP yeast 94.8, AGP1-GFP MLPCN 106.3, RPL19A TOR yeast 94.8, LAP4 TOR yeast 100.1 and MEP2-GFP yeast 95.2.
`CC(C)N(Cc1ccccc1)C(=O)COC(=O)c1cc(S(=O)(=O)N(C)C)ccc1N1CCCC1` gave CIT2-GFP yeast 98.0, AGP1-GFP MLPCN 104.8, RPL19A TOR yeast 93.3, LAP4 TOR yeast 93.6 and MEP2-GFP yeast 98.4.
`CCN(CC)C1=CC2=CC(=C(C#N)C#N)CCC2CC1` (stereo not drawn) gave CIT2-GFP yeast 310.0*[may fluoresce green], AGP1-GFP MLPCN 123.5, RPL19A TOR yeast 139.7, LAP4 TOR yeast 197.2*[may fluoresce green], MEP2-GFP yeast 297.3*[may fluoresce green], LAP4 cherry2 353.7*, MEP2 cherry2 469.9*, RPL19A GFP CP2 127.8, CIT2-GFP pick2 433.9* and AGP1-GFP pick2 120.0.
`COc1cccc(NC(=O)CC(=O)c2ccccc2)c1` gave CIT2-GFP yeast 95.6, AGP1-GFP MLPCN 91.4, RPL19A TOR yeast 97.3, LAP4 TOR yeast 98.4, MEP2-GFP yeast 99.9, LAP4 cherry2 105.8, MEP2 cherry2 103.2, RPL19A GFP CP2 100.0, CIT2-GFP pick2 92.7 and AGP1-GFP pick2 93.8.
For O=c1[nH]ncn1-c1ccccc1C(F)(F)F the results were CIT2-GFP yeast 103.9, AGP1-GFP MLPCN 104.5, RPL19A TOR yeast 102.8, LAP4 TOR yeast 91.4 and MEP2-GFP yeast 103.4.
For CCOc1ccc(N2C(=O)CN=C2Nc2ccccc2Cl)cc1 the results were CIT2-GFP yeast 94.8, AGP1-GFP MLPCN 86.3, RPL19A TOR yeast 93.0, LAP4 TOR yeast 88.0 and MEP2-GFP yeast 89.2.
Cc1ccc(NC(=O)c2cc(-c3ccc4c(c3)OCO4)on2)cc1C was read as CIT2-GFP yeast 105.5, AGP1-GFP MLPCN 103.8, RPL19A TOR yeast 103.5, LAP4 TOR yeast 101.2 and MEP2-GFP yeast 105.6.
Screening COc1cccc2c(=O)c(C(=O)NCc3cccs3)c[nH]c12 returned CIT2-GFP yeast 88.3, AGP1-GFP MLPCN 96.6, RPL19A TOR yeast 93.0, LAP4 TOR yeast 101.2, MEP2-GFP yeast 98.0, LAP4 cherry2 101.0, MEP2 cherry2 103.2, RPL19A GFP CP2 99.8, CIT2-GFP pick2 98.4, AGP1-GFP pick2 103.3 and Yeast autofluor 0.5.
Cc1ccc(C(=O)COC(=O)COc2ccccc2[N+](=O)[O-])s1 was read as CIT2-GFP yeast 97.3, AGP1-GFP MLPCN 98.7, RPL19A TOR yeast 98.2, LAP4 TOR yeast 103.7 and MEP2-GFP yeast 101.1.
`CCC(Oc1ccccc1)C(=O)Nc1nnc(S(=O)(=O)N2CCCC2)s1` (stereo not drawn) gave CIT2-GFP yeast 103.6, AGP1-GFP MLPCN 102.7, RPL19A TOR yeast 101.5, LAP4 TOR yeast 104.2 and MEP2-GFP yeast 102.2.
`COc1cccc(N2C(=NC(=O)C3CCCO3)SC3CS(=O)(=O)CC32)c1` (stereo not drawn) gave CIT2-GFP yeast 99.4, AGP1-GFP MLPCN 94.4, RPL19A TOR yeast 92.7, LAP4 TOR yeast 85.8 and MEP2-GFP yeast 96.9.
`CN(C(=O)Cn1nc(C(=O)O)c2ccccc2c1=O)C1(C#N)CCCCC1` gave CIT2-GFP yeast 102.2, AGP1-GFP MLPCN 101.2, RPL19A TOR yeast 95.0, LAP4 TOR yeast 97.2 and MEP2-GFP yeast 96.7.
`COCCNc1nc(-c2cc(C(=O)Nc3ccccc3)on2)cc(C(C)C)n1` gave CIT2-GFP yeast 62.0, AGP1-GFP MLPCN 69.5, RPL19A TOR yeast 88.3, LAP4 TOR yeast 132.6, MEP2-GFP yeast 91.7, LAP4 cherry2 102.9, MEP2 cherry2 101.5, RPL19A GFP CP2 98.1, CIT2-GFP pick2 96.1 and AGP1-GFP pick2 100.8.
`COc1ccc(-c2nnc3c4ccccc4c(C)nn23)cc1` gave CIT2-GFP yeast 103.7, AGP1-GFP MLPCN 94.1, RPL19A TOR yeast 93.1, LAP4 TOR yeast 83.5 and MEP2-GFP yeast 103.7.
`CCOC(=O)c1c(N)nc(NC)nc1Nc1cccc(F)c1` gave TORC1 bypass 3.
Screening CC(C)C(=O)Nc1cccc(C(=O)Nc2cc([N+](=O)[O-])ccc2Cl)c1 returned CIT2-GFP yeast 96.1, AGP1-GFP MLPCN 95.9, RPL19A TOR yeast 102.3, LAP4 TOR yeast 102.1 and MEP2-GFP yeast 106.1.
Cc1ccc(C2CC(=O)Oc3cc(O)ccc32)cc1 (stereo not drawn) was read as CIT2-GFP yeast 70.2, AGP1-GFP MLPCN 90.4, RPL19A TOR yeast 74.7, LAP4 TOR yeast 179.9*, MEP2-GFP yeast 96.7, LAP4 cherry2 115.4, MEP2 cherry2 138.1, RPL19A GFP CP2 88.7, CIT2-GFP pick2 99.5 and AGP1-GFP pick2 111.0.
